Reference: PubChem BioAssay
The source made the active and inactive calls. Unless noted, how the calls were made is not given here.

Columns and labels:
[1] = test system: Wnt5a (protein binding on small-molecule microarray); experiment: Wnt5a binders on small-molecule microarray, primary screen, biophysical, 635/667 nm fluorescence (AID 1142); settings: 635 nm fluorescence, higher = more signal;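 further: fluorescence read at 667 nm with signal to noise per printed feature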
[2] = cell viability in Huh7 cells, primary screen, cytotoxicity control for HCV replication inhibitor project, CellTiter-Glo luminescence, basal, 48 h (AID 1143); settings: Huh7 HCV replicon, higher = more signal, called active from +8 up or from −8 down;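 further: Huh7 hepatoma cells carrying a hepatitis C replication reporter with no stimulus; test concentration not given here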
[3] = P. aeruginosa biofilm formation inhibitors, primary screen, PAO1 strain, BacTiter-Glo luminescence, LB-PBS (AID 1144); settings: 12 h, higher = more signal
[4] = CREB reporter modulators without forskolin, primary screen, cell-based, PC12, CRE-LacZ reporter, unstimulated (AID 1145); settings: no forskolin, luminescence, 4.5 h, higher = more signal, called active from +8 up or from −8 down
[5] = CREB reporter modulators under forskolin, primary screen, cell-based, PC12, CRE-LacZ reporter, forskolin-stimulated (AID 1146); settings: luminescence, 4.5 h, higher = more signal, called active from +8 up or from −8 down;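 further: PC12 cells with 6xCRE LacZ reporter stimulated by forskolin 10 µM; beta-galactosidase reporter signal reflecting CREB driven transcription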
[6] = biological target: Streptavidin (Streptomyces avidinii) (UniProt P22629); experiment: streptavidin binders on small-molecule microarray, primary screen, artefact control for SMM compound annotation, biophysical, 635/667 nm fluorescence (AID 1147); settings: streptavidin binding, higher = more signal;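 further: signal reflects streptavidin binding to arrayed compounds as a control protein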
[7] = small-molecule binders of probe aInhba, primary screen, biochemical, small-molecule microarray, 635/667 nm fluorescence (AID 1148); settings: higher = more signal;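 further: score merges 667nm spot fluorescence with signal-to-noise for antibody binding to printed compounds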
Torsin-1A (Homo sapiens) [8] = biological target: Torsin-1A (Homo sapiens) (UniProt O14656); experiment: torsin A binders from cell lysate, primary screen, small-molecule microarray, wild-type, 635/667 nm (AID 1149); settings: COS7 hTOR1A-WT lysate, 635 nm fluorescence, higher = more signal
Torsin-1A (Homo sapiens) [9] = biological target: Torsin-1A (Homo sapiens) (UniProt O14656); experiment: small-molecule binders of mutant TOR1A in lysate, primary screen, cell lysate, small-molecule microarray, COS7 lysate, 635/667 nm fluorescence (AID 1150); settings: COS7 hTOR1A mutant lysate, 635 nm fluorescence, higher = more signal;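 further: score pools 667 nm emission and signal to noise measuring lysate protein binding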
[10] = test system: Sonic hedgehog protein (Shh); experiment: small-molecule binders of Shh protein, primary screen, biochemical, small-molecule microarray, 635/667 nm fluorescence (AID 1151); settings: small-molecule microarray binding, 635 nm fluorescence; higher = more signal;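 further: Shh protein binding to compounds spotted on small-molecule microarray slides; score combines spot fluorescence intensity with signal-to-noise across triplicate slides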

Chain of Torsin-1A (Homo sapiens) (O14656 whole entry, looked up): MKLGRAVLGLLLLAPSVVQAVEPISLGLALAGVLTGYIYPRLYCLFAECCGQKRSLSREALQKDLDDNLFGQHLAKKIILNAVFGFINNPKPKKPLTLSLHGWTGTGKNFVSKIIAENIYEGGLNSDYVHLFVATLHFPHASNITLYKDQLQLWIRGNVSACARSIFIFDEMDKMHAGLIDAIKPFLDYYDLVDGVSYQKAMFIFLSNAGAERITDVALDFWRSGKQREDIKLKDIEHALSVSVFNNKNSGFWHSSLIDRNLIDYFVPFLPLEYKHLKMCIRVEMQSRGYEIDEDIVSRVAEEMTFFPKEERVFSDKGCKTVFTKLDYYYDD
Chain of Streptavidin (Streptomyces avidinii) (P22629 whole entry, looked up): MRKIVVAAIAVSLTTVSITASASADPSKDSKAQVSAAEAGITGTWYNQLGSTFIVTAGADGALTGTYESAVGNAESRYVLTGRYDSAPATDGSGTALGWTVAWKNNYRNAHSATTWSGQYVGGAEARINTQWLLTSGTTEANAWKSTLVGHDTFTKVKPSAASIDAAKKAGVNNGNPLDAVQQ

SMILES	composite z-score [1]	z-score [2]	z-score [3]	z-score [4]	z-score [5]	composite z-score [6]	composite z-score [7]	composite z-score (Torsin-1A (Homo sapiens) [8])	composite z-score (Torsin-1A (Homo sapiens) [9])	composite z-score [10]
O=C1OCCC/C=C\[C@H]2OC34C=CCN(c5ccc6ccccc6c5)C(=O)[C@H]3N(CCO)C(=O)[C@@H]4C12 (stereo not given in full)	-0.325	0.43 (inactive)	0.515 (inactive)	0.601 (inactive)	-0.183 (inactive)	-1.2	-0.299	-0.427	-0.839	-0.59
CCCCC(O)C1C=CC2C(=O)N(C)C(=O)C2N1N(c1ccccc1)c1ccccc1 (stereo not given)	0.29	-0.975 (inactive)	0.092 (inactive)	1.59 (inactive)	0.281 (inactive)	0.971	0.0075	0.14	0.464	0.471
[N-]=[N+]=Nc1ccccc1C[C@]1(C(=O)NCC(O)CO)COC(c2ccc(OCCCO)cc2)=N1 (stereo not given in full)	0.123	-0.231 (inactive)	-0.3 (inactive)	0.493 (inactive)	-1.1 (inactive)	0.305	-0.0131	1.3	1.72	-1.46
N[C@@H](Cc1ccccc1)C(=O)NCc1cn(Cc2ccccc2)nn1	-0.0432	0.609 (inactive)	0.391 (inactive)	0.381 (inactive)	-0.644 (inactive)	0.0584	0.0464	1.14	0.186	0.822
CC(C)C(CO)N1C(=O)[C@@H]2C3C(=O)OCCC/C=C\[C@H]3OC23C=CCN(c2ccc4ccccc4c2)C(=O)[C@@H]13 (stereo not given in full)	-0.4	-0.567 (inactive)	1.09 (inactive)	-0.761 (inactive)	-0.137 (inactive)	-0.537	-0.0695	-1.83	-0.801	0.41
O=C1NC(=O)C2C1C=CC(C(O)c1ccco1)N2Nc1ccc(Cl)cc1Cl (stereo not given)	-0.118	-0.483 (inactive)	-0.315 (inactive)	0.0501 (inactive)	0.815 (inactive)	0.531	-0.0986	0.148	0.672	0.576
Cc1ccccc1C(O)C1C=CC2C(=O)NC(=O)C2N1Nc1ccccn1 (stereo not given)	-0.155	1.14 (inactive)	-0.767 (inactive)	-0.708 (inactive)	-0.474 (inactive)	-0.15	-0.102	0.248	0.0151	-0.224
CO[C@H]1O[C@H](CO)[C@@H](OC(=O)Nc2ccc(Br)cc2)[C@@H]2OC(=O)[C@@H](Cc3ccccc3)C/C=C/C[C@H](Cc3ccccc3)C(=O)O[C@@H]12	0.891	-5.16 (inactive)	-0.435 (inactive)	-0.263 (inactive)	-0.396 (inactive)	-0.0062	0.115	0.048	0.91	0.0376
COc1ccc([Si](C)(C)[C@@H]2[C@@H](CCO)O[C@]3(C(=O)N(Cc4ccccc4)c4ccc(NC(=O)[C@H](C)O)cc43)[C@H]2C)cc1	0.514	-7.95 (inactive)	-1.07 (inactive)	12.2 (active)	-0.161 (inactive)	0.753	0.108	1.05	0.854	1.95
COC(=O)[C@@]1(Cc2ccc(OC)cc2)[C@H]2c3cc(C(=O)N(C)C)n(Cc4ccc(C)o4)c3C[C@H]2CN1C(=O)c1ccccc1	0.331	-1.93 (inactive)	1.15 (inactive)	-0.568 (inactive)	-0.46 (inactive)	0.57	0.112	-0.0657	0.567	-0.797
CC(C)c1ccc(NN2C(C(O)c3ccc(C#N)cc3)C=CC3C(=O)N(c4ccccc4)C(=O)C32)cc1 (stereo not given)	0.248	-0.687 (inactive)	-0.803 (inactive)	0.812 (inactive)	0.802 (inactive)	1.96	0.41	0.0628	0.579	-0.163
CCCC=C(CCC)[C@@H](NC(=O)c1cccs1)c1ccc(C(=O)OC)cc1	0.535	-0.268 (inactive)	-0.473 (inactive)	-0.951 (inactive)	0.158 (inactive)	0.373	0.375	0.657	0.183	-0.83
CCCCN1CC=CC23O[C@@H]4/C=C\CCCOC(=O)C4[C@H]2C(=O)N(CCO)[C@@H]3C1=O (stereo not given in full)	-0.703	-0.211 (inactive)	-1.29 (inactive)	-0.48 (inactive)	-0.681 (inactive)	-1.6	-0.128	-2.13	-1.59	-0.214
NCCCCCCNC(=O)[C@@H]1C[C@@H]2C(=O)N[C@@H](CCCCN)C(=O)N2[C@@H]1c1ccc(O)cc1	0.0704	-2.28 (inactive)	-0.611 (inactive)	-1.35 (inactive)	-0.965 (inactive)	-0.865	0.033	0.822	1.03	1.62
CN(C)CCCCCCNC(=O)[C@@H]1C[C@@H]2C(=O)N3CCC[C@H]3C(=O)N2[C@@H]1c1cccc(OCCO)c1	0.697	-0.0705 (inactive)	0.15 (inactive)	0.151 (inactive)	0.766 (inactive)	0.656	1.06	1.99	1.43	1.54
COCC(=C=CC[C@H](O)c1ccc(CO)o1)CCO	0.181	-0.25 (inactive)	0.308 (inactive)	1.51 (inactive)	-0.255 (inactive)	0.141	-0.003	0.494	0.246	1.99
O=C1O[C@@H](c2ccccc2)[C@@H](c2ccccc2)N2[C@@H](c3ccc(OCCO)cc3)[C@]3(C(=O)Nc4ccc(C#CC5=CCCCC5)cc43)[C@@H](C(=O)NC[C@H](O)c3ccccc3)[C@H]12	0.771	-3.51 (inactive)	-0.209 (inactive)	-0.329 (inactive)	-0.239 (inactive)	1.5	0.853	0.411	1.01	1.38
COc1ccc([Si](C)(C)[C@H]2[C@H](CC(=O)N3CCC[C@H]3CO)O[C@@]3(C(=O)N(Cc4ccc(N5CCOC5=O)cc4)c4ccccc43)[C@@H]2C)cc1	0.434	-2.09 (inactive)	0.11 (inactive)	0.702 (inactive)	-0.101 (inactive)	-0.0564	0.235	0.702	0.64	2.05
C=CCN1C(=O)[C@]2(CCS(=O)(=O)c3ccccc3)N=C(c3ccc(OCCCO)cc3)O[C@@H]2c2ccccc21	0.782	-3.58 (inactive)	-0.492 (inactive)	1.8 (inactive)	-1.11 (inactive)	0.479	0.0841	0.659	0.573	1.65
COc1ccc([Si](C)(C)[C@@H]2[C@@H](CC(=O)N3CCC[C@H]3CO)O[C@]3(C(=O)N(Cc4cccc(N5C(=O)COc6ccccc65)c4)c4ccccc43)[C@H]2C)cc1	0.326	-5.39 (inactive)	0.425 (inactive)	1.5 (inactive)	-0.361 (inactive)	0.554	-0.0494	0.95	0.938	1.12
C=CCOC(=O)[C@@H]1[C@H]2C(=O)O[C@H](c3ccccc3)[C@H](c3ccccc3)N2[C@H](c2ccc(OCCOC(=O)[C@@H]3C[C@@H]4C(=O)N[C@@H](CCCC[N+](C)(C)C)C(=O)N4[C@@H]3c3ccc(O)cc3)cc2)[C@@]12C(=O)Nc1ccc(I)cc12	0.865	-0.731 (inactive)	-1.37 (inactive)	-1.35 (inactive)	0.206 (inactive)	-0.111	0.0665	1.22	0.781	1.83
CC(C)C(CO)N1C(=O)[C@@H]2[C@H]3C(=O)OCC=C[C@H]3OC23C=CCN(c2ccc(Cl)cc2)C(=O)[C@@H]13 (stereo not given in full)	-0.0632	-0.755 (inactive)	2.84 (inactive)	0.203 (inactive)	-0.652 (inactive)	-0.446	-0.0987	-0.677	-0.377	-0.339
CCN(CC)c1ccc(N2CC=CC34O[C@@H]5/C=C\CCCOC(=O)C5[C@H]3C(=O)N(C(C)CO)[C@@H]4C2=O)cc1 (stereo not given in full)	-0.367	0.307 (inactive)	-1.6 (inactive)	1.01 (inactive)	-0.695 (inactive)	-0.245	-0.0986	-0.428	-0.539	1.19
CC1CC/C=C\[C@H]2OC34C=CCN(c5ccc(Cl)cc5)C(=O)[C@H]3N(C(C)CO)C(=O)[C@]4(C)C2C(=O)O1 (stereo not given in full)	-0.304	0.0276 (inactive)	0.2 (inactive)	-0.0859 (inactive)	0.325 (inactive)	-0.367	-0.401	-0.979	-1.5	-0.374
CCOc1cc(C(O)C2C=CC3C(=O)NC(=O)C3N2Nc2ccc(Cl)cc2Cl)ccc1O (stereo not given)	-0.0753	0.625 (inactive)	-0.542 (inactive)	1 (inactive)	-0.323 (inactive)	-0.431	0.0427	-0.662	-0.141	-0.479
COc1ccc([Si](C)(C)[C@@H]2[C@@H](CCO)O[C@]3(C(=O)N(Cc4ccccc4)c4ccc(N5CCOC5=O)cc43)[C@H]2C)cc1	0.0035	-5.88 (inactive)	-1.37 (inactive)	3.23 (inactive)	-0.205 (inactive)	0.242	-0.016	0.151	0.817	1.39
COc1cc(NN2C(C(O)c3cc(OC)c(OC)c(OC)c3)C=CC3C(=O)N(C)C(=O)C32)cc(OC)c1OC (stereo not given)	-0.019	-0.0088 (inactive)	-0.792 (inactive)	0.243 (inactive)	0.445 (inactive)	0.853	-0.0336	0.434	0.459	0.0774
CCCC#C[Si](O[C@H](CC)c1cn([C@H](C)c2ccccc2)nn1)(C(C)C)C(C)C	0.0759	-0.746 (inactive)	-0.616 (inactive)	-0.621 (inactive)	-0.929 (inactive)	-0.121	0.143	0.575	0.95	0.275
CCCC=C(CCC)[C@@H](NS(=O)(=O)CC12CCC(CC1=O)C2(C)C)c1ccc(C(=O)OC)cc1 (stereo not given in full)	0.0202	-0.816 (inactive)	-1.06 (inactive)	-0.572 (inactive)	0.0711 (inactive)	0.333	0.361	0.924	0.792	0.31
Cc1cc(C)c(C(O)C2C=CC3C(=O)N(c4ccccc4)C(=O)C3N2Nc2ccccc2F)c(C)c1 (stereo not given)	-0.122	0.224 (inactive)	-0.386 (inactive)	0.44 (inactive)	-0.425 (inactive)	0.563	0.122	-0.489	-0.395	0.0807
